# Shown are actives, neighbours in structure and some others; about 2.4% of the full set was active somewhere.
# POLH inh – inhibitors of human DNA polymerase eta; Q9Y253; actives 1.2% (n = 390,000); AID 588591; recombinant Pol eta, fluorescent DNA replication assay; Potency, µM (titrated, usually from 114 µM), inactives show top-dose activity change, negative = inhibition, hits mostly inhibitors; note: % is set by controls: 0 for no effect and ±100 for the full control effect
#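 Fluorescent replication assay: 50 nM final substrate added after a 15 min room-temperature compound preincubation with 10 nM enzyme. Signal taken at 0 min and again at 10 min.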
# WRN inhibitor – blocks human WRN helicase; WRN helicase unwinding, fluorescent forked duplex, kinetic; actives 0.46% (n = 360,000); Potency, µM (titrated, usually from 114 µM), without a hit: at the top dose activity change, negative = inhibition, hits mostly inhibitors; note: % is set by controls: 0 for no effect and ±100 for the full control effect; nearly all actives have a fitted effect of over 55% in size
#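 Fluorescence dequenching readout, ex 525 nm/em 598 nm, kinetic mode: forked duplex DNA (100 nM final) with adjacent fluorophore and quencher unwound by WRN (20 nM final) with 2 mM ATP. Compound preincubation 15 min, room temperature.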
# POLK inh – inhibitors of human DNA polymerase kappa; Q9UBT6; purified Pol kappa, fluorescent DNA synthesis assay, 10 min; Potency, µM (series often up to 107 µM), for inactives: at the top dose activity, negative = inhibition, usual class: inhibitors; actives 0.53% (n = 400,000); note: % is set by controls: 0 for no effect and ±100 for the full control effect
#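 Kinetic fluorescence readout at 0 and 10 min followed reaction start with substrate at 50 nM final. Beforehand, enzyme (10 nM Pol kappa) stood 15 min with compound at room temperature; buffer-only wells were negative controls.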
# POLB inh – DNA polymerase beta (human) inhibition; P06746; Pol beta primer extension/strand displacement, fluorescence kinetic; actives 1.3% (n = 340,000); Potency, µM (series often up to 114 µM), without a hit: at the top dose activity change, negative = inhibition, usual class: inhibitors; note: % is set by controls: 0 for no effect and ±100 for the full control effect
#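 Preincubation: enzyme (10 nM) with compound, 15 min, RT. Reaction: substrate added to 50 nM final. Reads: 0 and 10 min. Analysis: normalized, Hill fit.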
# FEN1 inh – blocks human flap endonuclease 1. Recombinant FEN1 flap cleavage, fluorescence, 15 min. Potency, µM (titrated, usually from 114 µM), without a hit: at the highest dose activity change, negative = inhibition, usual class: inhibitors. actives 0.35% (n = 390,000). AID 588795; note: % is set by controls: 0 for no effect and ±100 for the full control effect; nearly all actives have a fitted effect of over 65% in size
#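 Read-out was taken twice, immediately and after 15 min, following addition of 50 nM substrate to 10 nM FEN1 that had sat with test compound for 15 min at room temperature. Curves came from a four-parameter Hill model.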
# POLI inh – blocks human DNA polymerase iota activity; Q9UNA4; Pol iota fluorescent replication assay, 10 min; Potency, µM (doses to about 115 µM), for the others: at the top dose activity, negative = inhibition, hits mostly inhibitors; actives 1% (n = 390,000)
#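 Fluorescent replication assay read twice, at 0 min and 10 min after adding 50 nM (final) substrate. Enzyme (10 nM) and compounds were first incubated 15 min at room temperature; enzyme-free buffer wells were negative controls.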
# Starred values were filed as active, the others as inactive; u = inconclusive; x = not tested or not shown; [ ] = remark or other dose. Calls come from the whole dose curve; as a rule, active = well fitted curve in the direction sought with a large enough effect; inconclusive = small, poorly fitted or top-dose-only effect, or another doubt; inactive = no such curve, though single readings can be large; an effect the other way counts as inactive or inconclusive. Potency is the fitted concentration of half-maximal effect.
SMILES,POLH inh,WRN inhibitor,POLK inh,POLB inh,FEN1 inh,POLI inh
CCOc1ccc2oc(C(=O)NNC(=O)c3ccccc3O)c(C)c2c1,79µM*,1%[11.6 µM],-23%,x,1%,u
CCC(C)n1c(=O)c2sccc2n2c(CCCC(=O)N3CCN(c4ccccc4)CC3)nnc12 (configuration not stated),-16%,x,4%,7%,18%,37%
COC(=O)c1[nH]c2c(c1C)C(=O)CC(c1ccc(C)cc1)C2 (configuration not stated),u,-21%[57.1 µM],3%,32%,-1%,17%
CCc1cccc(C)c1NC(=O)C1CCN(S(=O)(=O)c2cccc3nonc23)CC1,-1%,x,u,u,89µM*,89µM*
CS(=O)(=O)c1ccc(C(=O)OCC(=O)Nc2cccnc2Cl)cc1[N+](=O)[O-],89µM*,-19%,9%,x,3%,u
O=[N+]([O-])c1ccc(O)c(/C=N/n2cnc3ccccc32)c1,-18%,-5%,-10%,1%,14%,4%
O=C1OC(NC(=O)c2ccccc2)C(n2cc(CO)nn2)=C1Cl (configuration not stated),-5%,50µM*,-8%,5%,0%,u
CCN(CC)S(=O)(=O)c1cc(NC(=O)c2ccc3c(c2)NC(=O)C(C)S3)ccc1C (configuration not stated),56µM*,-3%[11.6 µM],-1%,x,-1%,-15%
COc1cc(CCNC2=CC(=O)c3ncccc3C2=O)ccc1O,16µM*,-5%,-12%,x,-9%,28µM*
O=c1c2ccccc2sn1-c1ccccc1,-9%,50µM*,-13%,1%,u,u
O=C(CSc1nc2ccccc2c(=O)n1Cc1ccccc1)Nc1ccc(Br)cc1C(=O)O,89µM*,2%[11.6 µM],-17%,u,-21%,u
